Laboratory results published in the supplement of paper PMC3545927.
The other results are listed elsewhere or left out. How many sequences the whole screen found active is unknown.

B1: HC2506 (peptide)
chain: CASTMCSAHLAGNASASA
B2: HC1817 (peptide)
chain: CADSMEECSQAGNASASA
B3: HC2449 (peptide)
chain: CAEYEVPCHRAGNASASA
B4: FS-947 (peptide)
chain: CANSSRSKKPAGNASASA
B5: FS-1872 (peptide)
chain: CARVKRNILAAGNASASA
B6: FS-1840 (peptide)
chain: CARSIRDILAAGNASASA
B7: FS-335 (peptide)
chain: CAHWSMSKRDAGNASASA
B8: FS-406 (peptide)
chain: CACVLRSKRDAGNASASA
B9: FS-407 (peptide)
chain: CACVSRSKRDAGNASASA
B10: HC2561 (peptide)
chain: CASTPCSANLAGNASASA
B11: HC1459 (peptide)
chain: CADVVTKLPLAGNASASA
B12: FS-958 (peptide)
chain: CARTSRRKRYAGNASASA
B13: FS-619 (peptide)
chain: CAPKARRKRYAGNASASA
B14: HC1462 (peptide)
chain: CAPLAVMGSSAGNASASA
B15: FS-1274 (peptide)
chain: CARTSRRKRAAGNASASA
B16: HC1540 (peptide)
chain: CAFTEAMTRYAGNASASA
B17: HC898 (peptide)
chain: CAITLPQDAVAGNASASA
B18: HC675 (peptide)
chain: CAITAYAQQTAGNASASA
B19: HC654 (peptide)
chain: CAGADTAACGAGNASASA
B20: HC206 (peptide)
chain: CACGWAGWLLAGNASASA
B21: HC1981 (peptide)
chain: CAENTTPCSGAGNASASA
B22: HC1264 (peptide)
chain: CASAPSLKATAGNASASA
B23: HC1762 (peptide)
chain: CAMEECSQQLAGNASASA
B24: FS-1467 (peptide)
chain: CAMAARMKRKAGNASASA
B25: FS-1326 (peptide)
chain: CAGARRAKRKAGNASASA
B26: HC1774 (peptide)
chain: CAMEECSQHKAGNASASA
B27: FS-385 (peptide)
chain: CAVCPRMKRKAGNASASA
B28: HC135 (peptide)
chain: CAEVVSSTWVAGNASASA
B29: HC941 (peptide)
chain: CAVFTGLTHIAGNASASA
B30: HC628 (peptide)
chain: CAQMVIIKLGAGNASASA
B31: FS-1346 (peptide)
chain: CAILQRLKRIAGNASASA
B32: FS-1212 (peptide)
chain: CAIFKRKKRIAGNASASA
B33: FS-345 (peptide)
chain: CAKTNRKTRFAGNASASA
B34: FS-1039 (peptide)
chain: CANPQRFDRIAGNASASA
B35: FS-450 (peptide)
chain: CAKKRRATRFAGNASASA
B36: FS-183 (peptide)
chain: CAQNERSYRIAGNASASA
B37: HC2267 (peptide)
chain: CAFLEVVTSTAGNASASA
B38: HC1539 (peptide)
chain: CARAFTEAMTAGNASASA
B39: HC868 (peptide)
chain: CAVAYYRGLDAGNASASA
B40: HC336 (peptide)
chain: CAAHWGVLAGAGNASASA
B41: FS-418 (peptide)
chain: CAEWLRKKRIAGNASASA
B42: FS-936 (peptide)
chain: CAKKRRKKRIAGNASASA
B43: FS-625 (peptide)
chain: CASLHLKKRIAGNASASA
B44: FS-806 (peptide)
chain: CAIYCRKKRIAGNASASA
B45: FS-443 (peptide)
chain: CAIQSRRKKIAGNASASA

Target: furin, P09958
Assay: furin cleavage Z-score vs untreated control; higher = more cleavage, active = 3.5 or more, inactive = 1 or less, 8 variable residues between constant flanks
Description: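 Multiplexed peptide-cDNA fusion cleavage assay. 8-mer variable peptides flanked by constant Cys-Ala (N-term) and Ala-Gly-Asn-Ala-Ser-Ala-Ser-Ala (C-term) and conjugated to a cDNA oligonucleotide were bead-immobilised via the N-terminus. They were treated with purified furin at a 1:10 enzyme:substrate ratio in 50 mM HEPES pH 7.5, 1 mM CaCl2, 100 mM NaCl for 7.5, 15 or 30 min. Released cDNA was counted by next-generation sequencing, and log counts versus no-furin controls were lowess-adjusted and converted to robust Z-scores.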

Sequence of furin, P09958 (P09958 whole entry): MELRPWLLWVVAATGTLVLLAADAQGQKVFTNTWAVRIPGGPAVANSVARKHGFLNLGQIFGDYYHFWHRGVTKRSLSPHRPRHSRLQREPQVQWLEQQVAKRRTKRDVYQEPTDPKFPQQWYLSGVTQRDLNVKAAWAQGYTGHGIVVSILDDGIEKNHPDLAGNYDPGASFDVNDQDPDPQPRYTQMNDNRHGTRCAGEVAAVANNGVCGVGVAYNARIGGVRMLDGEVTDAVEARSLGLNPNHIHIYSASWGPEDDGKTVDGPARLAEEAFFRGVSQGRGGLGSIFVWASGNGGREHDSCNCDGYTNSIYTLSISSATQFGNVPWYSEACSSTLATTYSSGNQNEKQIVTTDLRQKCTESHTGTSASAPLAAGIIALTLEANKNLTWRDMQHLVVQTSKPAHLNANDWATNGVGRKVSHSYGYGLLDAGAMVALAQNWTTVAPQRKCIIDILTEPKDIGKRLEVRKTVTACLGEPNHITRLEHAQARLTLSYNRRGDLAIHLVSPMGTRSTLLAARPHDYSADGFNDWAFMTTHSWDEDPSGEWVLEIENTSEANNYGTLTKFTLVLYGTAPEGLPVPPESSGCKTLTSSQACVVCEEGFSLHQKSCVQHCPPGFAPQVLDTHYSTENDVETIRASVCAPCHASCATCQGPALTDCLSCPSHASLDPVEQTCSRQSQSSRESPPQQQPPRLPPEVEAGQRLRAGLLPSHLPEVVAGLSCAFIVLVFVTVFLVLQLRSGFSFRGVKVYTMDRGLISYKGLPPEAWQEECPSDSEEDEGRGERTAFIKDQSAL

| Sequence | furin cleavage Z-score (7.5 min) | furin cleavage Z-score (15 min) | furin cleavage Z-score (30 min) |
| --- | --- | --- | --- |
| B1 | -0.111 (inactive) | 1.36 | 2.15 |
| B2 | 1.19 | 1.94 | 0.888 (inactive) |
| B3 | -0.191 (inactive) | 0.0222 (inactive) | -0.958 (inactive) |
| B4 | -0.794 (inactive) | -0.615 (inactive) | -1.7 (inactive) |
| B5 | 5.27 (active) | 8.45 (active) | 8.24 (active) |
| B6 | -1.31 (inactive) | 1.74 | 2.38 |
| B7 | -1.15 (inactive) | 0.288 (inactive) | 0.917 (inactive) |
| B8 | 9.82 (active) | 8.74 (active) | 6.13 (active) |
| B9 | 13 (active) | 10.3 (active) | 7.76 (active) |
| B10 | 0.829 (inactive) | 0.852 (inactive) | 0.011 (inactive) |
| B11 | 0.775 (inactive) | 0.418 (inactive) | 0.0796 (inactive) |
| B12 | 11.4 (active) | 13.5 (active) | 9.45 (active) |
| B13 | 11.3 (active) | 13.4 (active) | 11.2 (active) |
| B14 | 0.481 (inactive) | 1.18 | -0.14 (inactive) |
| B15 | 10.3 (active) | 9.52 (active) | 6.92 (active) |
| B16 | 1.26 | -0.149 (inactive) | -0.331 (inactive) |
| B17 | -0.191 (inactive) | -0.999 (inactive) | -1.58 (inactive) |
| B18 | -0.902 (inactive) | -0.292 (inactive) | -0.928 (inactive) |
| B19 | -0.934 (inactive) | -0.244 (inactive) | -0.368 (inactive) |
| B20 | 0.181 (inactive) | -0.831 (inactive) | -0.0867 (inactive) |
| B21 | -1.67 (inactive) | 0.267 (inactive) | -0.382 (inactive) |
| B22 | -1.75 (inactive) | -0.175 (inactive) | -1.74 (inactive) |
| B23 | 1.29 | 0.207 (inactive) | 0.503 (inactive) |

| Sequence | furin cleavage Z-score (7.5 min) | furin cleavage Z-score (15 min) | furin cleavage Z-score (30 min) |
| --- | --- | --- | --- |
| B24 | 8.01 (active) | 8.75 (active) | 8.6 (active) |
| B25 | 5.27 (active) | 5.92 (active) | 5.79 (active) |
| B26 | -0.682 (inactive) | 0.0797 (inactive) | -0.301 (inactive) |
| B27 | 6.36 (active) | 7.19 (active) | 7.64 (active) |
| B28 | 0.7 (inactive) | -1.48 (inactive) | 0.771 (inactive) |
| B29 | -1.4 (inactive) | 0.134 (inactive) | -1.78 (inactive) |
| B30 | 1.18 | -0.535 (inactive) | 0.271 (inactive) |
| B31 | 3.62 (active) | 3.86 (active) | 6.79 (active) |
| B32 | 3.24 | 3.6 (active) | 5.56 (active) |
| B33 | 1.94 | 3.24 | 4.81 (active) |
| B34 | -0.635 (inactive) | -0.196 (inactive) | 0.174 (inactive) |
| B35 | 1.73 | 3.42 | 4.38 (active) |
| B36 | -0.223 (inactive) | 1.02 | 0.628 (inactive) |
| B37 | -1.17 (inactive) | -0.113 (inactive) | -1.92 (inactive) |
| B38 | 0.545 (inactive) | -0.418 (inactive) | 0.0305 (inactive) |
| B39 | 0.403 (inactive) | 1.75 | -1.15 (inactive) |
| B40 | -1.27 (inactive) | -1.2 (inactive) | -0.699 (inactive) |
| B41 | 0.96 (inactive) | 1.09 | 1.3 |
| B42 | 3.69 (active) | 6.37 (active) | 7.05 (active) |
| B43 | -0.694 (inactive) | -1.61 (inactive) | 0.811 (inactive) |
| B44 | 2.51 | 0.629 (inactive) | 4.48 (active) |
| B45 | 0.424 (inactive) | -0.328 (inactive) | 0.24 (inactive) |
